# Measured values taken from article PMC7819943, “Rice protein-binding microarrays: a tool to detect cis-acting elements near promoter regions in rice”.
# The full ranking holds about 39,000 sequences; the median of “fluorescence intensity (a.u.)” is about 4,300, and the highest 2% start at about 39,000. This excerpt belongs to a sample that is enriched for the highest values.
# Target: T1, OsSMF1 (Oryza sativa, UniProt Q6ZLB0 1-436)
# T1 sequence: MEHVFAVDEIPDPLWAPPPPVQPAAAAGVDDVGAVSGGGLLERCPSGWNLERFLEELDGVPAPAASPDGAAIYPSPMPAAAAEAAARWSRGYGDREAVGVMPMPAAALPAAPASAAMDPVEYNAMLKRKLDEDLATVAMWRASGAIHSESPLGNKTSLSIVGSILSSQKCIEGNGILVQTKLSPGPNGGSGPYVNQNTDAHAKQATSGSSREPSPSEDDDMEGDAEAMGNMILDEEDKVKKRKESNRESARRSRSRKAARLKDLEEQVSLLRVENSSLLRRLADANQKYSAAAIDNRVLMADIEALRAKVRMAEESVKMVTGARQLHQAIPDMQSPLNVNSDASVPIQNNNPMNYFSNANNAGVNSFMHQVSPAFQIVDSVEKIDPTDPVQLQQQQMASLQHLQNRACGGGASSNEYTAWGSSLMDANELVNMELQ
# Test: protein-binding microarray (RPBM); PBS, 2% BSA, 51.3 ng/ul salmon testes DNA, 50 uM zinc acetate, 200 nM TF, 25 C, 1 h; high values mean tight binding
# Details: protein: recombinant; tags: N-terminal polyhistidine and DsRed monomer fusion (pET32a); chain copies: 2; label: CyDye5-dUTP incorporated in the synthesized complementary strand; 3' TTTTT single-stranded linker to array surface; dsDNA, one strand shown
# Summary of the method: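 Binding signal here means per-feature fluorescence intensity in arbitrary units. The values were read on an Axon 4000B scanner after a custom Agilent array, double-stranded by primer extension with Cy5-dUTP, was incubated with 200 nM protein at 25 °C for 1 h in PBS with 2% BSA, salmon testes DNA and 50 µM zinc acetate, then washed. The proteins were transcription factors with an N-terminal polyhistidine tag and DsRed, expressed in E. coli BL21-CodonPlus and purified on Ni–NTA.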
row,Sequence,binding signal
1,GGCAACCGCCCTTAAGGTGTGAGACAGCACGACAACGCCCCGGAGTCACCTAGTGCAG,3690 fluorescence intensity (a.u.)
2,AACACACTAGTAATACGAATCTGAATATGGTACTAGGATACGGAGTCACCTAGTGCAG,64200 fluorescence intensity (a.u.)
3,CAGGGCAGCGGCAGGTGGGGAGGAGGCCGGCGGGTCGGCGCGGAGTCACCTAGTGCAG,3470 fluorescence intensity (a.u.)
4,CGTCCACCGCGCCGCCGCCGCCCTCCGTCACGCGCGCGCTCGGAGTCACCTAGTGCAG,3270 fluorescence intensity (a.u.)
5,CCGTGCTACAGCTGGCTACAAATATGTAGCCCTATGCTCTCGGAGTCACCTAGTGCAG,18300 fluorescence intensity (a.u.)
6,CGCTGCGGGGAGTCGGCGCTTCGTCGGAGGCGGCGGGGCGCGGAGTCACCTAGTGCAG,3230 fluorescence intensity (a.u.)
7,TGCAGATGGTGCTGTGAAAGCTCTTGAACAGCAGGAAGGTCGGAGTCACCTAGTGCAG,43400 fluorescence intensity (a.u.)
8,GTAAGAATTGGCTGTTAGATTGGCTATAAATGAATTGGAGCGGAGTCACCTAGTGCAG,50800 fluorescence intensity (a.u.)
9,ACCACTCTACCACAACCATTACGCTATCCGCCACGAGCAACGGAGTCACCTAGTGCAG,3270 fluorescence intensity (a.u.)
10,GCCCGGAAGCTAGCGCCTCGTCGACTTGGGCGGCGGCTGACGGAGTCACCTAGTGCAG,18000 fluorescence intensity (a.u.)
11,AACTAATGAATAGTGTGACGTATTGCCGAAATTTCTCAACCGGAGTCACCTAGTGCAG,7380 fluorescence intensity (a.u.)
12,TCCCTTGTCGACACATGCGTGTCAGCTCCAGGTTTATAACCGGAGTCACCTAGTGCAG,6370 fluorescence intensity (a.u.)
13,TGTTCCACTGTTGTGTGTGTGGCATTCTTGTACTGCATTTCGGAGTCACCTAGTGCAG,3360 fluorescence intensity (a.u.)
14,GATCTGACCTCCTCAGCCTCCTTCCCCAACTGTTCCACGCCGGAGTCACCTAGTGCAG,44800 fluorescence intensity (a.u.)
15,GCGGGCGCACGGGTGGGTGGTGTTCTGGGGCGGAGGCAGCCGGAGTCACCTAGTGCAG,3310 fluorescence intensity (a.u.)
16,ACTCCCCTCCCCGCCACGTCGCCATTCTTCCCGCTCCTGACGGAGTCACCTAGTGCAG,11800 fluorescence intensity (a.u.)
17,TTGTGATGTCCATGTCACATGCAGTCCATTAAGGCCCTTGCGGAGTCACCTAGTGCAG,5190 fluorescence intensity (a.u.)
18,GTTAATGGTGACTTTATTTTCGTCTGTTACAAAACGGAAGCGGAGTCACCTAGTGCAG,3250 fluorescence intensity (a.u.)
19,AGAAATTGAATTGCTTGCTACAGAGAAGCTAGAAGAGTTTCGGAGTCACCTAGTGCAG,64800 fluorescence intensity (a.u.)
20,CCGAATCCGGCCACCCCGCCGCCTCCACGCGCATCACCGCCGGAGTCACCTAGTGCAG,3220 fluorescence intensity (a.u.)
21,CTTATCAAGACTCGTGGCGTGGAAAGCTTTACAGGTGAGGCGGAGTCACCTAGTGCAG,4710 fluorescence intensity (a.u.)
22,CACCTAGCATGCATAGGACGAGGCATTTAATTTTACTTATCGGAGTCACCTAGTGCAG,22000 fluorescence intensity (a.u.)

row,Sequence,binding signal
1,GTTGACCGTCTACGTGGCATTCCACGTAGGCAGCTCATTTCGGAGTCACCTAGTGCAG,16600 fluorescence intensity (a.u.)
2,CTCTCCTCTCCTCTTGGTGATGACTGATCGATGACCACCACGGAGTCACCTAGTGCAG,4680 fluorescence intensity (a.u.)
3,CAGTTACGCGCCGTGCCTACCCGTGTATCACCGCGATGAGCGGAGTCACCTAGTGCAG,3270 fluorescence intensity (a.u.)
4,AAAATGGAGAGAAGAGGAAGGGACAGATGACGTGGCATCCCGGAGTCACCTAGTGCAG,48900 fluorescence intensity (a.u.)
5,TATCAAATTATAGCGCAATTAGGCTCAAAAGATTCAGATTCGGAGTCACCTAGTGCAG,26600 fluorescence intensity (a.u.)
6,GATTAAAACCAAAACTCATGATGGAAGTGGATGCATTTGCCGGAGTCACCTAGTGCAG,25500 fluorescence intensity (a.u.)
7,GAAGAGGGGAGGGAGCTCCAAAAGGGCGAGAAAGTAAGCGCGGAGTCACCTAGTGCAG,39400 fluorescence intensity (a.u.)
8,ACAGGGGCAGGGGTCATGTGGTGGAGGTAATCAATTAATCCGGAGTCACCTAGTGCAG,3660 fluorescence intensity (a.u.)
9,AGCCTAGGAGGAGATGTGACCTCACAGTCAGGTGTCATCGCGGAGTCACCTAGTGCAG,3660 fluorescence intensity (a.u.)
10,CGTCGGCGGCGGCGGAGGGGAGGACGACGTGGTCGACCTCCGGAGTCACCTAGTGCAG,3590 fluorescence intensity (a.u.)
11,AAACAACCAACTTTGCCTGCAAAACGGCAAAGAGATTAACCGGAGTCACCTAGTGCAG,3920 fluorescence intensity (a.u.)
12,ATGTTGACTCGTTTGCCTGTGTTCCTCTTGCTGCTATTCACGGAGTCACCTAGTGCAG,3230 fluorescence intensity (a.u.)
13,AGAGAGAGCGTGGGTGGGGTGGGTGCTCTGGGTGACTGGGCGGAGTCACCTAGTGCAG,6040 fluorescence intensity (a.u.)
14,GGCAACGCACCACGCTGCACGCGTCCGTGGTCGCCGCGAACGGAGTCACCTAGTGCAG,3150 fluorescence intensity (a.u.)
15,ATGTTTAATCAACCTCTAAATCAATAAGATTAGTCATGTACGGAGTCACCTAGTGCAG,3950 fluorescence intensity (a.u.)
16,TAGGATGCCACGTCATCTCTCCCTTCCCCTCTCTCTCTCCCGGAGTCACCTAGTGCAG,27000 fluorescence intensity (a.u.)
17,AACGTCGGTTCCCAAACATTTGTTTTCCTTACCAATCGGGCGGAGTCACCTAGTGCAG,3490 fluorescence intensity (a.u.)
18,CGCCGGTGCTGATGCTGATCGATCTTACGTCGCGTCGCGACGGAGTCACCTAGTGCAG,3280 fluorescence intensity (a.u.)
19,CCCACCATTGCCGCCGTGTCCGGCAACCTAACGAACCTCGCGGAGTCACCTAGTGCAG,4100 fluorescence intensity (a.u.)
20,TCCTCTTGCCTCCTCCGCTGAGGCAGCCAGTGCGTGCGCCCGGAGTCACCTAGTGCAG,3360 fluorescence intensity (a.u.)
21,CAATTCATCTATAACTAATTTAATAGTCAATTCATACAATCGGAGTCACCTAGTGCAG,44100 fluorescence intensity (a.u.)
